# LDHA block: inhibitors of human lactate dehydrogenase A | purified LDHA, NADH/diaphorase-resazurin fluorescence; active compounds read low | hit rate 0.15% among 480,000 | activity change, % (values are at about 110 or 230 µM) | P00338 | AID 1347041; in the data active means activity change below about -30%; inconclusive means mostly about -25% to -30%;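 further: plate controls were DMSO wells for no effect and wells without enzyme for full effect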
#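 Human LDH5 at 2 nM final in Tris HCl pH 7.4 with 0.06 mM NADH and 0.2 mM pyruvate, reacted 5 minutes at room temperature. Remaining NADH coupled via diaphorase/resazurin; resorufin fluorescence read at 0 and 20 minutes, normalized to enzyme-free and DMSO wells.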
# Mito fusion yeast: mitochondrial division inhibition or fusion activation; S. cerevisiae fusion-defective mutant growth rescue, CellTiterGlo 48 h; Potency, µM (doses to about 46.1 µM), inactives show at the highest dose growth rescue (activation), actives largely listed as activators; hit rate 0.23% among 320,000; further: potency means the concentration at half of the fitted maximal effect; % of control where 0% means no effect; nearly all actives have a fitted effect of over 45% in size
#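 Temperature-sensitive fusion-defective S. cerevisiae (e.g. fzo1-1, mgm1-5) were grown with compound in YPEG medium (3% ethanol, 3% glycerol) for 48 hours at 37C. Growth rescue was measured as viability by CellTiterGlo luminescence after 10 minutes at ambient.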
# ASM inhibitor: inhibitors of human secretory acid sphingomyelinase | hit rate 0.006% among 340,000 | AID 504937 | placental ASM, HMU-PC fluorogenic substrate, 60 min | Potency, µM (highest dose often 57.5 µM), for inactives: top-dose activity change, negative = inhibition, most hits filed as inhibitors; further: potency means the concentration at half of the fitted maximal effect
#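 Steps: dispense placental human ASM, pin compound, wait 10 min at room temperature, add HMU-PC0 substrate at 9 uM final, incubate 60 min at 37 °C, add stop solution raising pH to 10, read fluorescence.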
# RGS4 inh: blocks human RGS4-accelerated GTP hydrolysis; P49798; Transcreener GDP fluorescence polarization, RGS4-accelerated GTP hydrolysis; Potency, µM (doses to about 114 µM), for the others: at the top dose activity change, negative = inhibition, hits mostly inhibitors; hit rate 0.039% among 390,000; AID 504845; further: potency means the concentration at half of the fitted maximal effect; on the % scale 0 is the no-effect control and ±100 the full control effect; nearly all actives have a fitted effect of over 75% in size
# Target sequence (P49798 whole entry, looked up): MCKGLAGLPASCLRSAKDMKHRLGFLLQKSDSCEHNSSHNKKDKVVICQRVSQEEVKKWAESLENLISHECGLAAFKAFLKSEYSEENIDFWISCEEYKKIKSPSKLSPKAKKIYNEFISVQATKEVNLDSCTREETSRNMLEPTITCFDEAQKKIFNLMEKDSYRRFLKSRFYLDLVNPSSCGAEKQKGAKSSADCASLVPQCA
#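 MLSMR compounds (23 nl, pin-transferred) preincubated 10 min at room temperature with a 500nM (2x) first reagent, then RGS4 at 900nM (2x) plus Transcreener GDP mix added; fluorescence polarization (620/688 nm) read before and after 90 min at 30 °C.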
# IDH1 R132H inh: blocks human mutant IDH1 R132H enzyme; AID 602179; hit rate 0.093% among 390,000; IDH1-R132H enzyme, NADPH consumption, diaphorase/resazurin fluorescence; Potency, µM (titrated, usually from 76.6 µM), for inactives: at the highest dose activity change, negative = inhibition, most hits filed as inhibitors; O75874; further: potency means the concentration at half of the fitted maximal effect; on the % scale 0 is the no-effect control and ±100 the full control effect; nearly all actives have a fitted effect of over 65% in size
#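 IDH1-R132H (0.5 ug/mL) preincubated 30 min with compound, then NADPH (0.016 mM) and alpha-KG (2 mM) added; 80 min at RT, pH 7.5. Remaining NADPH coupled via diaphorase/resazurin to fluorescence (540/590 nm); concentration-response curves normalized to no-enzyme control.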
# ClpP mod: qHTS Assay for Activators of ClpP; ATP-dependent Clp protease proteolytic subunit (Bacillus subtilis (strain 168)), P80244; purified B. subtilis ClpP, FRET peptide cleavage, 20 min; Potency, µM (series often up to 57.5 µM), without a hit: at the highest dose activity change, negative = active; hit rate 1.9% among 340,000; AID 651965, 2013; active means well fitted falling curve with a large enough effect; inconclusive means small, poorly fitted or top-dose-only effect; inactive means no such curve, though single readings can be large or run the other way; further: potency means the concentration at half of the fitted maximal effect; the source files actives as falling curves though it sought activators and does not explain the sign; nearly all actives have a fitted effect of over 65% in size
# Target sequence (P80244 whole entry, looked up): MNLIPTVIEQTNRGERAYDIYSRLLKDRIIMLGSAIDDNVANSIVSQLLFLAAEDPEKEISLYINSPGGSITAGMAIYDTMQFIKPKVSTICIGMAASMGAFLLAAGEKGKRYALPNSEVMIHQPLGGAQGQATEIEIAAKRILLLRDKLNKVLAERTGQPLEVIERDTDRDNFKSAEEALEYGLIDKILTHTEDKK
#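 Buffer: 100 mM Tris/HCl pH8, 100 mM KCl, 0.05% low protease BSA, 2.5% glycerol, 0.01% Tween-20. ClpP 10 microg/mL final; 20 min RT; delta FRET normalized to ADEP and DMSO controls.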
# The depositor's hits bear a star; i = inactive; ? = inconclusive; . = no result given; ! = a repeat was not active. The entries come from a sample that favours hits as a whole. Unless noted, the call rests on the fitted dose curve; in most records, active means well fitted curve in the direction sought with a large enough effect; inconclusive means small, poorly fitted or top-dose-only effect, or another doubt; inactive means no such curve, though single readings can be large; an effect the other way counts as inactive or inconclusive.
SMILES,LDHA block,Mito fusion yeast,ASM inhibitor,RGS4 inh,IDH1 R132H inh,ClpP mod
Cc1c(C(=O)N2CCN(c3ccc([N+](=O)[O-])cc3)CC2)sc2ncn(CC(=O)N3CCOCC3)c(=O)c12,3,15%,-13%,-20%,-8%,.
Cc1cccc(-c2nc3n(CC(=O)N4CCCC4)c(C)cc(=O)n3n2)c1,7,.,.,.,.,.
Cc1nn(-c2nc(CC(=O)Nc3cccnc3)cs2)c(C)c1Cc1ccccc1,4,.,.,.,.,.
COc1ccc(C2(OC)Oc3cc(OC)ccc3C(=O)C2(O)OC)cc1 (stereo not given),-1,.,3%,-3%,0%,32µM*
COc1ccc(N(C(=O)Cc2cccs2)C(C(=O)NC2CCCC2)c2ccncc2)cc1 (stereo not given),8,-1%,-2%,-6%,-2%,.
CC(Oc1ccc(-c2ccccc2)cc1)C(=O)N1CCOCC1 (stereo not given),-4,1%,-5%,-3%,-1%,25µM*
NC(=O)c1c(NC(=O)COC(=O)c2ccc(S(=O)(=O)Nc3ccccc3)cc2)sc2c1CCCC2,-3,-4%,4%,-14%,2%,20µM*
O=c1[nH]ncc2c3ccccc3n(Cc3ccc(F)cc3)c12,-8,6%,-1%,21%,5%,-25%
Cc1ccc(-c2cc(C(=O)Nc3cccnc3)c3ccccc3n2)s1,-1,9%,366%,0%,1%,16µM*
Cc1c(C#N)c(=O)oc2ccc3ccccc3c12,-8,4%,i,-17%,-2%,7.9µM*
CCN(Cc1ccccc1)C(=O)Cn1cc(C#N)c2ccccc21,7,.,.,.,.,.
CC(=O)NNC(=S)Nc1ccc(Cl)c(Cl)c1,2,.,.,.,.,.
CCc1nnc(NC(=O)c2ccc(NS(=O)(=O)c3ccccc3)cc2)s1,0,0%,3%,1%,2%,28µM*!
CCc1ccccc1OCc1nnc(SCc2cc(=O)c3ccccc3[nH]2)n1C,13,.,.,.,.,.
COc1cc(/C=C(/C#N)C(=O)NCCCc2ccccc2)ccc1OCC(=O)O,-34*,0%,7%,-28%,18%,-3%
COc1ccc(-n2nc3c(c2NC(=O)C(C)Oc2ccccc2)CS(=O)C3)cc1 (stereo not given),3,0%,3%,-34%,6%,32µM*
CCOC(=O)c1c(NC(=O)COC(=O)Cc2ccccc2[N+](=O)[O-])sc(C(=O)N(C)C)c1C,-5,13%,-3%,-1%,0%,.
CCOc1ncccc1C(=O)OCc1nnc(-c2ccc(Cl)cc2)o1,-2,.,.,.,.,.
CC(=O)c1ccc(N2CCN(Cc3nnc(-c4ccc(Br)s4)o3)CC2)c(F)c1,-1,.,.,.,.,.
COc1cc2[nH]c(=O)n(CCCC(=O)NCCc3ccccc3)c(=O)c2cc1OC,-8,0%,2%,-15%,14%,-1%
Cc1[nH]c2ccccc2c1C(c1c(C)[nH]c2ccccc12)c1c(C)[nH]c2ccccc12,-2,.,.,.,.,0%
CCc1ccc2c(CN3CCN(S(=O)(=O)c4cccs4)CC3)cc(=O)oc2c1,0,25%,-2%,-14%,1%,32µM*
CCOC(=O)Cn1c2ccccc2n2nc(CCC(=O)O)c(=O)nc12,-1,-2%,4%,-15%,10%,.
Cc1ccc(C)c(NC(=O)Cn2c(-c3nonc3N)nc3ccccc32)c1,-33*!,.,.,-8%,-9%,0%
CCOc1ccc(S(=O)(=O)NCCc2cn3ccccc3n2)cc1,-7,1%,4%,-17%,0%,22µM*
Cc1c(OCc2ccc(C(=O)O)o2)ccc2c3c(c(=O)oc12)CCC3,-2,1%,97%,1%,-1%,3.2µM*
CCOC(=O)c1c(NC(=O)c2ccccc2Cl)sc2c1CCc1ccccc1-2,-2,11µM*,31%,?,-2%,.
CN(C(=O)CSC1=Nc2ccccc2C2=NC(c3ccccc3)C(=O)N12)C1CCCCC1 (stereo not given),-9,0%,65%,10%,2%,25µM*
COc1cc(CC(=O)OCc2cccc(Br)c2)cc(OC)c1OC,9,.,.,.,.,.
COc1ccccc1CCn1cnc2c3cc(C)ccc3n(C)c2c1=O,-1,-1%,-5%,4%,-4%,35µM*
